From PubChem BioAssay
The source made the active and inactive calls.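 How the source made its calls, unless noted: active means fluorescence slope higher than the sample average by over 3 SD (cut at about -0.22 in these data, passing the limit was not always enough); inactive means the rest.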

Tests used:
[1] = inhibitors of TNFa-induced NFkB p65 translocation, primary screen, imaging, HUVEC, MLSMR starter and 10KST1 sets (AID 438;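 active means inhibition above 20% together with a positive visual image hit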;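 further: compound added about 3h40 before a 20 min TNFalpha stimulation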;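 on inhibition: signal is the nuclear over cytoplasmic p65 intensity ratio per well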); settings: HUVEC TNFa-induced p65 nuclear translocation; cell count: measured here: nuclei count (cytotoxicity indicator), at 2.08 µM; inhibition: at 2 µM, stronger effect = higher value, 0% TNFa-plus-vehicle, 100% no-TNFa wells
[2] = reduction of polyQ htt aggregates in cells – imaging, exon1htt(103Q)mCFP cells, high-content imaging, primary screen (AID 483;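 active means visual image review flags a hit and inhibition of aggregation exceeds 20%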;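 further: compound exposure lasted 3 days before fixation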;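 on nuclei count: percent of the per-plate median nuclei count of sample wells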); settings: exon1htt(103Q)mCFP cell line, aggregate imaging, at 2 µM; inhibition of aggregation: stronger effect = higher value; nuclei count: measured here: cell count, toxicity
[3] = endothelial E-selectin expression blockers – imaging, HUVEC, immunofluorescence, MLSMR starter and 10KST1 sets, primary screen (AID 487;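 active means visually confirmed hit in the image check and inhibition above 20%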;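 on inhibition: signal is fraction of cell area covered by stained E-selectin grains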;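 on nuclei count: 100% = median nuclei count of all wells on the same plate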); settings: HUVEC TNFalpha-induced E-selectin immunofluorescence imaging, at 2 µM; inhibition: stronger effect = higher value; nuclei count: measured here: cell number, toxicity
[4] = molecular target: Voltage-gated potassium channel subunit beta-2 (Rattus norvegicus) (UniProt P62483); test: inhibitors of rat Kvbeta2 reductase activity – biochemical, NADPH fluorescence, primary screen (AID 622); settings: recombinant KvBeta, 4-cyanobenzaldehyde reduction, at 10 µM, stronger effect = higher value;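 further: slope of raw intensity against log time taken from 70 to 1610 s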
[5] = molecular target: Voltage-gated potassium channel subunit beta-2 (Rattus norvegicus) (UniProt P62483); test: enhancers of rat Kvbeta2 NADPH turnover – biochemical, NADPH fluorescence, primary screen (AID 623;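 active means NADPH fluorescence slope more negative than the mean of all samples by about 3 SD, 99.7% confidence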;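 further: fluorescence intensity change per second fitted from 20 to 320 s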); settings: Recombinant KvBeta, NADPH fluorescence decrease slope, 10 min; at 10 µM; stronger effect = lower value
[6] = molecular target: Alpha-2C adrenergic receptor (Homo sapiens) (UniProt P18825); test: compounds altering alpha2C-coupled GIRK flux – cell-based, HEK293 alpha2C/GIRK1/2, thallium flux, primary screen (AID 624;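 active means fluorescence slope after compound addition differing from the mean of all screened samples at 99.7% confidence, in either direction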;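 further: slope of fluorescence ratio to pre-addition baseline per second over 15 to 24 s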); settings: thallium flux BTC fluorescence, at 10 µM, actives lie on both sides
[7] = blockers of RIG-like receptor reporter activation – cell-based, Sendai virus stimulus, luciferase, 10K MLSCN set, TLR/RLR signaling modifier project, primary screen (AID 602276;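 active means inhibition at or above 50% at 10 µM; inactive means inhibition below 50%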;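 further: firefly luciferase from ISG56 promoter only with Renilla not read in this screen; 0% = Sendai virus plus DMSO and 100% = medium plus DMSO without virus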); settings: HEK293 RL24 IRF3 luciferase reporter, at 10 µM, stronger effect = higher value
[8] = TLR3 IRF3 reporter activation blockers – cell-based, poly I:C stimulus, luciferase, 10K MLSCN set, primary screen (AID 602277;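 active means inhibition of the reporter signal at or above 50%; inactive means inhibition below 50%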); settings: HEK293-TLR3 RL24 IRF3 luciferase reporter, at 10 µM, stronger effect = higher value

Sequence of Alpha-2C adrenergic receptor (Homo sapiens) (P18825 whole entry, looked up): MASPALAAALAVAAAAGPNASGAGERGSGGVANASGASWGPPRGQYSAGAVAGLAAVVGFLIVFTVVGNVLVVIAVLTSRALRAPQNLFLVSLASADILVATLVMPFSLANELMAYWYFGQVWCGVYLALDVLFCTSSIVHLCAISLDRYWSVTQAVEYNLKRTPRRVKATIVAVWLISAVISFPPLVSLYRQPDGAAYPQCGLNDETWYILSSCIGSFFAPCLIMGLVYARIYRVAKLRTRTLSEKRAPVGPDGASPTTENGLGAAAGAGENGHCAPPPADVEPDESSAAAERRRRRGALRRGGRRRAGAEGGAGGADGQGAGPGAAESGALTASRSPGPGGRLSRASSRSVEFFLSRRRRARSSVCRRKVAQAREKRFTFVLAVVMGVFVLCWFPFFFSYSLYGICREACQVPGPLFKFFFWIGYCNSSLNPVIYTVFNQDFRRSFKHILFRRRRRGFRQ
Sequence of Voltage-gated potassium channel subunit beta-2 (Rattus norvegicus) (P62483 whole entry, looked up): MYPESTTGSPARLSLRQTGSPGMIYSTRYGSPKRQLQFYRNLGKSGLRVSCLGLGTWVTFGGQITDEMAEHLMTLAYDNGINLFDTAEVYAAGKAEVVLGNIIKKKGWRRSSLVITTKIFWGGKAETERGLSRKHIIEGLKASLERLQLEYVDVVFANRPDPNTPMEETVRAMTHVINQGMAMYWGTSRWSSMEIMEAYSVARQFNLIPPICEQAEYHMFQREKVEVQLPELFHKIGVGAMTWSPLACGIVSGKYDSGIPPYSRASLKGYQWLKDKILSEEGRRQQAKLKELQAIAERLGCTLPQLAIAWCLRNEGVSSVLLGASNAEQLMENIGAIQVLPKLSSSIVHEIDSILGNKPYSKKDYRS

## O=S(CC(O)COCc1ccc(Cl)cc1)c1ccccn1 (centres undefined)
[1]
  cell count: 420
  inhibition: -7.1% (inactive)
[2]
  inhibition of aggregation: -11.3% (inactive)
  nuclei count: 107%
[3]
  inhibition: -37% (inactive)
  nuclei count: 127%
[4]
  fluorescence slope: -0.442 (inactive)
[5]
  NADPH fluorescence slope: 6.3e-05 (inactive)
[6]
  slope: 0.00586 (inactive)
[7]
  inhibition: 18.9% (inactive)
[8]
  inhibition: 23.8% (inactive)

## CCOc1ccc2[nH]c(O)c(NC(C)=O)c2c1
[1]
  cell count: 645
  inhibition: -20.5% (inactive)
[2]
  inhibition of aggregation: 5.7% (inactive)
  nuclei count: 104%
[3]
  inhibition: 43.8% (inactive)
  nuclei count: 101%
[4]
  fluorescence slope: -0.361 (inactive)
[5]
  NADPH fluorescence slope: -5.8e-05 (inactive)
[6]
  slope: 0.00431 (inactive)
[7]
  inhibition: 10.2% (inactive)
[8]
  inhibition: 16.9% (inactive)

## COCCn1c(CN(Cc2ccccc2)Cc2ccccc2)nc2c1c(=O)n(C)c(=O)n2C
[1]
  cell count: 633
  inhibition: -19% (inactive)
[2]
  inhibition of aggregation: -10.5% (inactive)
  nuclei count: 100%
[3]
  inhibition: -48.5% (inactive)
  nuclei count: 115%
[4]
  fluorescence slope: -0.56 (inactive)
[5]
  NADPH fluorescence slope: 6.1e-06 (inactive)
[6]
  slope: 0.00386 (inactive)
[7]
  inhibition: 18.4% (inactive)
[8]
  inhibition: 23.3% (inactive)

## Cc1c(C(=O)NCc2ccoc2)oc2ccc3c(c12)C(=O)CC(C)(C)O3
[1]
  cell count: 214
  inhibition: 7.4% (inactive)
[2]
  inhibition of aggregation: -2.1% (inactive)
  nuclei count: 78.2%
[3]
  inhibition: 7.9% (inactive)
  nuclei count: 103%
[4]
  fluorescence slope: -0.531 (inactive)
[5]
  NADPH fluorescence slope: 1.8e-05 (inactive)
[6]
  slope: 0.00522 (inactive)
[7]
  inhibition: -46% (inactive)
[8]
  inhibition: -231% (inactive)

## O=C(O)C1CC=CCC1C(=O)Nc1cccc(F)c1 (centres undefined)
[1]
  cell count: 446
  inhibition: 5.9% (inactive)
[2]
  inhibition of aggregation: -9.5% (inactive)
  nuclei count: 112%
[3]
  inhibition: 0.8% (inactive)
  nuclei count: 116%
[4]
  fluorescence slope: -0.432 (inactive)
[5]
  NADPH fluorescence slope: -2.5e-05 (inactive)
[6]
  slope: 0.00329 (inactive)
[7]
  inhibition: 10.2% (inactive)
[8]
  inhibition: 31.8% (inactive)

## O=C(c1cccnc1NCc1ccccc1)N1CCOCC1
[1]
  cell count: 616
  inhibition: -26.5% (inactive)
[2]
  inhibition of aggregation: 5.4% (inactive)
  nuclei count: 114%
[3]
  inhibition: -53.4% (inactive)
  nuclei count: 116%
[4]
  fluorescence slope: -0.613 (inactive)
[5]
  NADPH fluorescence slope: 2e-05 (inactive)
[6]
  slope: 0.00541 (inactive)
[7]
  inhibition: -13.7% (inactive)
[8]
  inhibition: -5.42% (inactive)

## CC1(C)Cc2c(c(=S)nc(-c3ccccc3)n2CCO)CO1
[1]
  cell count: 278
  inhibition: -0.5% (inactive)
[2]
  inhibition of aggregation: 19% (inactive)
  nuclei count: 109%
[3]
  inhibition: 41.7% (inactive)
  nuclei count: 93.9%
[4]
  fluorescence slope: -0.501 (inactive)
[5]
  NADPH fluorescence slope: -5.3e-05 (inactive)
[6]
  slope: 0.006 (inactive)
[7]
  inhibition: 8.44% (inactive)
[8]
  inhibition: 23.5% (inactive)

## CC1Cc2ccccc2N1C(=O)CSc1nnc2n1C(C)(C)Cc1ccccc1-2 (centres undefined)
[1]
  cell count: 247
  inhibition: -0.2% (inactive)
[2]
  inhibition of aggregation: 21.8% (inactive)
  nuclei count: 84.2%
[3]
  inhibition: 5.5% (inactive)
  nuclei count: 69.7%
[4]
  fluorescence slope: -0.434 (inactive)
[5]
  NADPH fluorescence slope: 2.5e-05 (inactive)
[6]
  slope: 0.00483 (inactive)
[7]
  inhibition: 5.38% (inactive)
[8]
  inhibition: -63.7% (inactive)

## Nn1c(SCC(=O)Nc2ccc(S(=O)(=O)N3CCCC3)cc2)nnc1C(F)(F)F
[1]
  cell count: 704
  inhibition: -3.3% (inactive)
[2]
  inhibition of aggregation: -7% (inactive)
  nuclei count: 104%
[3]
  inhibition: -33.2% (inactive)
  nuclei count: 128%
[4]
  fluorescence slope: -0.504 (inactive)
[5]
  NADPH fluorescence slope: -6.5e-05 (inactive)
[6]
  slope: 0.00607 (inactive)
[7]
  inhibition: 9.87% (inactive)
[8]
  inhibition: 12.8% (inactive)

## CC(C)(C)c1nc(CN2CCOCC2)ccc1O
[1]
  cell count: 580
  inhibition: -17% (inactive)
[2]
  inhibition of aggregation: 21.1% (inactive)
  nuclei count: 104%
[3]
  inhibition: -58.3% (inactive)
  nuclei count: 109%
[4]
  fluorescence slope: -0.401 (inactive)
[5]
  NADPH fluorescence slope: -4.4e-05 (inactive)
[6]
  slope: 0.0093 (inactive)
[7]
  inhibition: 10.4% (inactive)
[8]
  inhibition: 29.3% (inactive)

## CNC(=O)NCCN1CCCC1=O
[1]
  cell count: 505
  inhibition: 4.5% (inactive)
[2]
  inhibition of aggregation: -26.4% (inactive)
  nuclei count: 111%
[3]
  inhibition: -83.1% (inactive)
  nuclei count: 123%
[4]
  fluorescence slope: -0.335 (inactive)
[5]
  NADPH fluorescence slope: -3.4e-05 (inactive)
[6]
  slope: 0.00479 (inactive)
[7]
  inhibition: 9.55% (inactive)
[8]
  inhibition: 11.8% (inactive)

## CCCC(=O)Nc1ccc(NC(=O)c2ccccc2OC)cn1
[1]
  cell count: 376
  inhibition: -3.6% (inactive)
[2]
  inhibition of aggregation: 18.8% (inactive)
  nuclei count: 90.7%
[3]
  inhibition: -23.7% (inactive)
  nuclei count: 96.3%
[4]
  fluorescence slope: -0.442 (inactive)
[5]
  NADPH fluorescence slope: 7.2e-05 (inactive)
[6]
  slope: 0.00808 (inactive)
[7]
  inhibition: 1.27% (inactive)
[8]
  inhibition: -1.09% (inactive)

## Cn1nnnc1SCC(=O)N1CCN(c2ccccc2)CC1
[1]
  cell count: 400
  inhibition: -0.2% (inactive)
[2]
  inhibition of aggregation: 7% (inactive)
  nuclei count: 97.4%
[3]
  inhibition: -49.9% (inactive)
  nuclei count: 97.6%
[4]
  fluorescence slope: -0.362 (inactive)
[5]
  NADPH fluorescence slope: -4.2e-05 (inactive)
[6]
  slope: 0.00625 (inactive)
[7]
  inhibition: 11.7% (inactive)
[8]
  inhibition: 27.5% (inactive)

## COc1ccccc1S(=O)(=O)Cc1ccc(C(=O)N2CCN(c3ccccn3)CC2)o1
[1]
  cell count: 624
  inhibition: -4% (inactive)
[2]
  inhibition of aggregation: 0.9% (inactive)
  nuclei count: 106%
[3]
  inhibition: -53.1% (inactive)
  nuclei count: 104%
[4]
  fluorescence slope: -0.517 (inactive)
[5]
  NADPH fluorescence slope: -3.4e-05 (inactive)
[6]
  slope: 0.00659 (inactive)
[7]
  inhibition: 20.6% (inactive)
[8]
  inhibition: 15.8% (inactive)
